For assay [1], the target named is Tyrosine-protein kinase SYK (Homo sapiens) (UniProt P43405). As to conditions: at 10 µM.
Assay [2] addresses T1, Mitogen-activated protein kinase kinase kinase 7 (Homo sapiens) (UniProt O43318).
T1 sequence (whole entry): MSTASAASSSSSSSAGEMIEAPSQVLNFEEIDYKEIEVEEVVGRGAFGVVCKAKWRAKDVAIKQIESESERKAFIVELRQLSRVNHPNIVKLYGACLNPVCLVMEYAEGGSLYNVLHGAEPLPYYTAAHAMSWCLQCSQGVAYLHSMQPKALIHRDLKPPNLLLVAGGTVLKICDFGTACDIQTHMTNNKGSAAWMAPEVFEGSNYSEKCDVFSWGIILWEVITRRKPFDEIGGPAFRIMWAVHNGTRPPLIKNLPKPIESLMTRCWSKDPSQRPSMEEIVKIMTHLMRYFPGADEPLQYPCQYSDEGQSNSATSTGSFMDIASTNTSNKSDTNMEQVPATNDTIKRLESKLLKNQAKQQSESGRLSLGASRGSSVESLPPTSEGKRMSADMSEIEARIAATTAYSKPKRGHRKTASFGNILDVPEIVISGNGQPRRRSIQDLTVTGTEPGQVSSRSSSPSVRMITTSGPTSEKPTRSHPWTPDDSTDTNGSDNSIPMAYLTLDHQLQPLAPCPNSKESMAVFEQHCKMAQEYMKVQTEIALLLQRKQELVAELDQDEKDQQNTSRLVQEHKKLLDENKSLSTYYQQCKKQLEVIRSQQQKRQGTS
As to conditions: at 1 µM.

Assay [3] has as its target T1, Mitogen-activated protein kinase kinase kinase 7 (Homo sapiens). As to conditions: at 10 µM.
In assay [4] the target is T2, Serine/threonine-protein kinase TAO1 (Homo sapiens) (UniProt Q7L7X3).
T2 sequence (whole entry): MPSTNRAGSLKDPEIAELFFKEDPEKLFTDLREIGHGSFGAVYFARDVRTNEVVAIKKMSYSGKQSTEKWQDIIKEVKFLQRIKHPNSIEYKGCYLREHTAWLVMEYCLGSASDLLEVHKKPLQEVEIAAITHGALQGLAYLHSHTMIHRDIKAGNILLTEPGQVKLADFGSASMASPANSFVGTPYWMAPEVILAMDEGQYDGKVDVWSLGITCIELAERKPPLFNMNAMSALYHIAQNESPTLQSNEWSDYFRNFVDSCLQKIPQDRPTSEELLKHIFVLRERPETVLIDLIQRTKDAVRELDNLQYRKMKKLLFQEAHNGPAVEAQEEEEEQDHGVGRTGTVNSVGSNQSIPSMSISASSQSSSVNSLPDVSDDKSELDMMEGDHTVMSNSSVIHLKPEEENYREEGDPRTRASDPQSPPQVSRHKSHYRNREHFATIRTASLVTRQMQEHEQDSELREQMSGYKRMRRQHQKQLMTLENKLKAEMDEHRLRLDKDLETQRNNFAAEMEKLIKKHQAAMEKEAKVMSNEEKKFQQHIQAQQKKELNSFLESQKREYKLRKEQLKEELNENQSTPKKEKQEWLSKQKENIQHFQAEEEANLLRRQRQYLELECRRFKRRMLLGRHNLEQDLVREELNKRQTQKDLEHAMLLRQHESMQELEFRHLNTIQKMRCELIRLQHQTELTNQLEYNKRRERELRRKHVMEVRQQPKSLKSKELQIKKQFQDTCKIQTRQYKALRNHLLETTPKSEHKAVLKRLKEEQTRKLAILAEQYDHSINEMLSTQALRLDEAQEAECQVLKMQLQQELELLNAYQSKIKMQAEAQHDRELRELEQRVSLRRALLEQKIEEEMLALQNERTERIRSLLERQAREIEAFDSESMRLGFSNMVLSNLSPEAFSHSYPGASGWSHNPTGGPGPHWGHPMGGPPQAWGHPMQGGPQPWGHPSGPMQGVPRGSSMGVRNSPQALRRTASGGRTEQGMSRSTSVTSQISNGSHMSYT
As to conditions: at 1 µM.

The target in assay [5] is T2, Serine/threonine-protein kinase TAO1 (Homo sapiens). As to conditions: at 10 µM.
Assay [6] concerns the target T3, Serine/threonine-protein kinase TAO2 (Homo sapiens) (UniProt Q9UL54).
T3 sequence (whole entry): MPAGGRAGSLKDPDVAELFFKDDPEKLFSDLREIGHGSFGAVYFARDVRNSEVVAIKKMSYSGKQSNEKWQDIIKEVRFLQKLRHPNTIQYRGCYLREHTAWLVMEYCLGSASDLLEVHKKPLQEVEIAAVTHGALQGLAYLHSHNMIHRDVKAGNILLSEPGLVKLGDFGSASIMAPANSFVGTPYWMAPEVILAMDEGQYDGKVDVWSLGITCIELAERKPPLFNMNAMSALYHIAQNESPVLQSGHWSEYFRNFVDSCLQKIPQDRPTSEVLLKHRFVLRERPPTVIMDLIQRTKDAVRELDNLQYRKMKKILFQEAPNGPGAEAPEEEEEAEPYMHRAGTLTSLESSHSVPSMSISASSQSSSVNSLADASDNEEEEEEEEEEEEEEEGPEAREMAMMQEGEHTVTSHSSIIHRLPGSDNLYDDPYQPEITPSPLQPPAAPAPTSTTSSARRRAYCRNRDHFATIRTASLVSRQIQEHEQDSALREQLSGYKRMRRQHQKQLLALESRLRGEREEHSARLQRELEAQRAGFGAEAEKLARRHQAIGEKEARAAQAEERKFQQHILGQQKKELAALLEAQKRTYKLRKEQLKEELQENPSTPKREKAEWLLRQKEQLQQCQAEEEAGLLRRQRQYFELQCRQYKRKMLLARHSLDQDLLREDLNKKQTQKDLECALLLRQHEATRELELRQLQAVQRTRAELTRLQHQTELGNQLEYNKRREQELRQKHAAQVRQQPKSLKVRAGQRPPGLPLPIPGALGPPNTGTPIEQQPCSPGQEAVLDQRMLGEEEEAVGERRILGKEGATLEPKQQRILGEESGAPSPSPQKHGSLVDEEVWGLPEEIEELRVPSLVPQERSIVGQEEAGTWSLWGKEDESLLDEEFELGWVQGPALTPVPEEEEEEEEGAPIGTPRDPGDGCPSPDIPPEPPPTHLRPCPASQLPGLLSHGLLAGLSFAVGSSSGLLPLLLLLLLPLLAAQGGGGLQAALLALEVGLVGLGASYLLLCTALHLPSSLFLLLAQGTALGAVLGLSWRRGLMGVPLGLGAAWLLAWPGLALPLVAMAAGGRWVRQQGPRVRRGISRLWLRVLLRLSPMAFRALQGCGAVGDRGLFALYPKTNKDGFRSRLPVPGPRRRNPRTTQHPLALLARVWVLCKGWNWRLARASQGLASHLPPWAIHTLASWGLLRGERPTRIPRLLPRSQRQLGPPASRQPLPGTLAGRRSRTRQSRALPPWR
As to conditions: at 1 µM.

Assay [7] deals with T3, Serine/threonine-protein kinase TAO2 (Homo sapiens). As to conditions: at 10 µM.
Assay [8] has as its target T4, Serine/threonine-protein kinase TAO3 (Homo sapiens) (UniProt Q9H2K8).
T4 sequence (whole entry): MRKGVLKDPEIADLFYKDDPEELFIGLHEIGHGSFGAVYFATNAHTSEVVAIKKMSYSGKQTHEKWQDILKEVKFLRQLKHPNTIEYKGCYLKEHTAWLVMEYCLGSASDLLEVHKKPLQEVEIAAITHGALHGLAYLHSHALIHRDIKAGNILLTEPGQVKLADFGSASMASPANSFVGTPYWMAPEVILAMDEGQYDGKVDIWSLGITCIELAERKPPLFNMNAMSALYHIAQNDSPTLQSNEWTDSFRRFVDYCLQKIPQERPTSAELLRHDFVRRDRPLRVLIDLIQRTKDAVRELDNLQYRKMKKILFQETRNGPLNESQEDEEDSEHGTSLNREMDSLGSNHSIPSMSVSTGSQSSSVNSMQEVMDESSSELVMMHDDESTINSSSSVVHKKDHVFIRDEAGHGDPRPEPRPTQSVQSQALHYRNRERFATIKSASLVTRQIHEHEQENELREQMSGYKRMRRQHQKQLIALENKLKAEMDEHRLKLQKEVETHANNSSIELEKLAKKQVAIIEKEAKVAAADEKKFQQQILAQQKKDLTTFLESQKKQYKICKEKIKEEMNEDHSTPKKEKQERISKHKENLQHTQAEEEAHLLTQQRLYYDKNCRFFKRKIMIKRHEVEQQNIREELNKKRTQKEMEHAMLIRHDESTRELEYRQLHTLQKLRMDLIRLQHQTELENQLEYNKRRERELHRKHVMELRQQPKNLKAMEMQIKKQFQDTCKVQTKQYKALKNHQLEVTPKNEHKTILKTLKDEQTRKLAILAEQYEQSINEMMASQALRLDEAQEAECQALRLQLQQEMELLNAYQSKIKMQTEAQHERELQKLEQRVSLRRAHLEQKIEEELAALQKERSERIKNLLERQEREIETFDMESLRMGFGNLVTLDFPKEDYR
As to conditions: at 1 µM.

In assay [9] the target is T4, Serine/threonine-protein kinase TAO3 (Homo sapiens). As to conditions: at 10 µM.

In the case of `Nc1nc(Nc2ccc(S(N)(=O)=O)cc2)nn1C(=S)Nc1c(F)cccc1F`, the residual activity was determined as 3% in assay [1]; 9% in assay [2]; 2% in assay [3]; 0% in assay [4]; 1% in [5]; 2% in assay [6]. Besides, the residual activity in assay [7] stood at 3%; in assay [8], 0%; in assay [9], 2%.

Values taken from ChEMBL document CHEMBL2218924, “A broad activity screen in support of a chemogenomic map for kinase signalling research and drug discovery” (Biochem J, 2013).
